Sampled rows, rich in hits. Any-hit rate of the full collection: about 3.5%.
FBW7 act: FBW7 E3 ligase activators, primary screen, biochemical, AlphaScreen, human. AlphaScreen FBW7–phospho-cyclin E peptide binding, activator screen. normalized activity (activation), % at 26.1 µM. actives 0.13% (n = 650,000); in the data active means normalized activity above about 1.9%;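 further: purified mutant Fbw7 with reduced substrate affinity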
GPR151 ag: activators of human GPR151, primary screen, cell-based, PathHunter beta-arrestin, luminescence | G-protein coupled receptor 151 (Homo sapiens), Q8TDV0 | PathHunter beta-arrestin GPR151 cells | activation, % at 11.2 µM | actives 1% (n = 650,000) | AID 1508602, 2020; in the data active means activation above about 4.9%;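 further: 0% = median of compound wells and 100% = cells with positive control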
TEAD-YAP inh: TEAD-YAP interaction inhibition, primary screen, TEAD-YAP interaction inhibitor project, luminescence, HEK-TIYL cells | TEAD-Gal4/YAP UAS-luciferase luminescence | inhibition, % at 9.12 µM | actives 1.4% (n = 640,000); in the data active means inhibition above about 32%;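 further: 0% = median of test compound wells and 100% = reference inhibitor wells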
MITF inh: MITF inhibitors, primary screen, biochemical, AlphaScreen, human; inhibition, % at 2.6 µM; actives 0.91% (n = 650,000); Microphthalmia-associated transcription factor (Homo sapiens), O75030; AlphaScreen MITF homodimerization, bead proximity signal; in the data active means inhibition above about 50%;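 further: 0% = vehicle wells with protein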
Target sequence (O75030 whole entry, looked up): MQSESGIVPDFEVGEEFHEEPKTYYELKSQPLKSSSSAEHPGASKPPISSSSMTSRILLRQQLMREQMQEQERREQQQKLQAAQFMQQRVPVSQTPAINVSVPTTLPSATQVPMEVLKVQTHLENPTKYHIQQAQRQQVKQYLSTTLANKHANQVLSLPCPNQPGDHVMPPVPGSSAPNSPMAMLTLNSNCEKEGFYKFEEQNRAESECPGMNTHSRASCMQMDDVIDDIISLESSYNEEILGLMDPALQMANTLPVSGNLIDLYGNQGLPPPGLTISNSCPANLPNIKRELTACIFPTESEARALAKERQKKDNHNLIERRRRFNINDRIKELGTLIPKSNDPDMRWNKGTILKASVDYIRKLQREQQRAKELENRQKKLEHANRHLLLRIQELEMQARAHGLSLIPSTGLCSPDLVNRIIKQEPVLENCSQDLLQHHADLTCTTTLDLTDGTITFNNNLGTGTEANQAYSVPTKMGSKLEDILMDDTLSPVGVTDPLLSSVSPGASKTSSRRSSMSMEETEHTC
Starred values were filed as active, the others as inactive; ! = not active in a repeat.

SMILES	FBW7 act	GPR151 ag	TEAD-YAP inh	MITF inh
COc1ccc(OC)c(NC(=O)c2c(NCc3cccnc3)sc3c2CCC3)c1	0	0	4	14
COc1cc(N2CCOCC2)ccc1Nc1ncc(Cl)c(Nc2ccccc2C(=O)NC2CC2)n1	0	0	12	2
CC1=C(C(=O)Nc2ccc(C)cn2)C(c2ccsc2)C2=C(CC(C)(C)CC2=O)N1 (stereo not drawn)	0	0	55*	-17
Cc1c(NC(=O)c2cc(-c3cccc(Br)c3)nc3ccccc23)c(=O)n(-c2ccccc2)n1C	1	0	10	1
CNS(=O)(=O)c1ccc(N/C=C(\C#N)c2nc3ccccc3o2)cc1	0	1	-30	12
Cc1ccc2c(c1C)N[C@@H](c1ccc(C(=O)O)cc1)[C@H]1CC=C[C@@H]21	-1	-1	12	71*
O=C(O)CCCCCN1C(=O)/C(=C\c2ccccn2)SC1=S	1.9*	0	30	5
CS(=O)(=O)N(Cc1ccco1)C1CCN(CCc2cccs2)CC1	0	0	5	4
Cc1ccc(Nc2c(Cl)c(Cl)nc(Cl)c2C(F)(F)F)cc1	0	0	67*	13
CCOC(=O)N1CCN(C(c2ccccn2)c2c(C)[nH]c3ccccc23)CC1 (stereo not drawn)	0	-1	4	7
C[n+]1ccccc1/C=C/C1=C(c2ccccc2)Oc2ccccc2O1	0	2	83*	0
Cc1ccc2[nH]c(=O)c3cc(C(=O)N4CCN(C)CC4)sc3c2c1	0	0	0	-1
OCCN1CCN(C(c2ccc(Cl)cc2)c2ccc3cccnc3c2O)CC1 (stereo not drawn)	0	0	74*	21
CC(=O)NC1=NC(=O)/C(=C\c2ccc(I)o2)S1	0	1	-3	75*
CC(C)CC(NC(=O)c1ccccc1)C(=O)OCC(=O)c1ccc(Br)cc1 (stereo not drawn)	0	-1	-5	15
CCN1C(=O)S/C(=C\c2ccc(Cl)cc2)C1=O	0	0	-10	8
Cn1cccc1CN1CCN(C(=O)c2ccc(-c3ccccc3)cc2)CC1	0	1	-6	33
CCOC(=O)CN=C(C)c1c(C)[nH]n(-c2nc3ccccc3s2)c1=O	0	-10	49*	4
CCOc1ccc(NS(=O)(=O)c2ccc(OC)c(OC)c2)cc1	0	-1	0	3
CC(C)C(=O)Nc1ccc2oc(-c3ccccc3F)nc2c1	0	-4	72*	-6
CC1(Cc2ccc(C(F)(F)F)o2)C(=O)Nc2ccc(-c3cccnc3)cc21 (stereo not drawn)	1	1	40*	2
N#Cc1c(N2CCCC2)oc2nc3ccccc3nc12	0	0	-15	7
CN(CCc1ccccn1)c1ccc(C(=O)O)cc1[N+](=O)[O-]	0	0	-2	-8
CCCC(=O)Nc1sc2c(c1C(N)=O)CCN(C(=O)OCC)C2	0	-1	51*	1
COCCN1CCN(C(=O)c2ncoc2-c2cccc(OC)c2)CC1	0	0	-2	11
SMILES	FBW7 act	GPR151 ag	TEAD-YAP inh	MITF inh
CC1(C)Oc2ccc3ccc(=O)oc3c2C/C1=N\Nc1ccccc1	1	-1	49*	2
O=C(Nc1ccccc1F)c1cnc2ccccn2c1=O	0	-2	54*	9
CCCCN1C(=O)NC(NC(=O)CCC2CCCCC2)(C(F)(F)F)C1=O (stereo not drawn)	0	0	10	17
CCCC1CCC(c2nc(-c3cccc(C(F)(F)F)c3)no2)CC1 (stereo not drawn)	0	0	4	17
CCCNC(=O)c1ccc(S(=O)(=O)c2ccc(OC)cc2)c([N+](=O)[O-])c1	0	0	36*	-6
COC(=O)C1=CN(Cc2ccc(F)cc2)C=C(C(=O)OC)C1c1ccc(OCc2ccccc2)c(OC)c1	1	0	0	1
C=CCn1c(C)cc(C(=O)COc2ccc(C)nc2[N+](=O)[O-])c1C	0	2	30	-6
CN(CCc1ccccn1)c1nc2nonc2nc1NCc1ccccc1	0	-1	-1	4
CN(C)c1ccc(/C=C2\NC(=S)NC2=O)cc1[N+](=O)[O-]	0	1	-16	71*!

Compound activity as filed in PubChem BioAssay.
